The list is not random: actives were taken first. Their share in the collection is about 8.3%.
RORg inh: blocks mouse ROR gamma transcriptional activity; Potency, µM (series often up to 53.6 µM), actives largely listed as inhibitors; Drosophila S2 Gal4-RORgamma UAS-luciferase reporter, 20 h; 310,000 tested, 5.4% active; P51450; further: nearly all actives have a fitted effect of over 60% in size
Target sequence (P51450 whole entry, looked up, the tested form may be a part): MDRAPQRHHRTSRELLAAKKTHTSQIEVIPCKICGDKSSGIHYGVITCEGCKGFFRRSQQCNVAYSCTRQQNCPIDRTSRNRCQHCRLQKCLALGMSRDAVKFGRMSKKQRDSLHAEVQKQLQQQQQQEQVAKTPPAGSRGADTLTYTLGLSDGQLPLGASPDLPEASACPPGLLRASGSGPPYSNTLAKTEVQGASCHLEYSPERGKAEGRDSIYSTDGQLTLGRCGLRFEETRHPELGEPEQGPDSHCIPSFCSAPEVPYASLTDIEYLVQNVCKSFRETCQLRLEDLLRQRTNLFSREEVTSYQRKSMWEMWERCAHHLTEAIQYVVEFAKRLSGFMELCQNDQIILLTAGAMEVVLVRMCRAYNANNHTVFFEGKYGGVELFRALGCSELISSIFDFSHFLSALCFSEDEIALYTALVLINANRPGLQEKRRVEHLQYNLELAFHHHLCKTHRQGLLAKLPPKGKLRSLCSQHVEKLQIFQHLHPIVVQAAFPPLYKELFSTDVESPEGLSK
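Stably transfected Drosophila Schneider cells are the test system, with ROR gamma fused to Gal4 and luciferase under UAS control; luminescence is read after 20 hr of 700 uM copper sulfate induction at ambient temperature.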
Giardia kill: Giardia lamblia killing; Giardia lamblia trophozoite viability; activity change, % at 7.66 µM, hits read low; 340,000 tested, 0.15% active; AID 540267; in the data active means activity change below about -80%; inconclusive means between about -30% and that limit;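 further: parasites exposed to compound for two days anaerobically before the ATP read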
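Viability, read as ATP luminescence: trophozoites at 100 cells/well, compound added, 48 hrs anaerobic at 37 deg C, then 15-30 min room-temperature development before reading.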
SW480 rerep: inducers of DNA re-replication in SW480 colon cancer cells; SW480 DNA re-replication, Hoechst DNA content imaging, 48 h; Potency, µM (top dose mostly 46.1 µM), usual class: activators; 340,000 tested, 1.8% active; AID 624297; further: nearly all actives have a fitted effect of over 55% in size
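First, 250 cells per well were seeded. Next, compound or vehicle (23 nL) was pinned in, plates sat 48 hr at 37 C. Finally Hoechst was added for 40 min before fluorescence scanning.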
Chronic BCR inh: chronic active BCR signaling inhibition | ABC-DLBCL IkBa-CBG/CBR reporter, luminescence ratio, 4 h | Potency, µM (top dose mostly 46.1 µM), hits mostly inhibitors | 340,000 tested, 0.05% active; active means well fitted inhibition curve with a large enough effect in the signal ratio, with a control signal flat, not every such curve was filed as active; inconclusive means small, poorly fitted or top-dose-only effect, or effect the other way, or a change in a side signal; the % refers to the signal ratio
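Compounds up to 46 uM were incubated four hours with TMD8 cells whose green CBG68 luciferase is fused to IkappaBalpha; red CBR luminescence normalised the signal, and concentration-effect curves were fitted to fusion, red and ratio data.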
Gal4-VP16 FLuc: inhibits Gal4-VP16 luciferase reporter, ROR gamma counter-screen; Potency, µM (top dose mostly 53.6 µM), hits mostly inhibitors; AID 2546; Drosophila S2 Gal4-VP16 UAS-luciferase, luminescence, 20 h; 310,000 tested, 3.5% active;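 further: Gal4-VP16 expression switched on by copper sulfate through the metallothionein promoter; nearly all actives have a fitted effect of over 50% in size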
MCF10A rereplic: inducers of DNA re-replication in MCF 10A breast cells; Potency, µM (highest dose often 46.1 µM), most hits filed as activators; 350,000 tested, 2.9% active; MCF 10A DNA re-replication, Hoechst nuclear intensity, 48 h; further: nearly all actives have a fitted effect of over 50% in size
A number is an active result; i = inactive; ? = inconclusive; nt = no result given; [ ] = dose if it differs, or a comment. Unless noted, the call rests on the fitted dose curve; in most records, active means well fitted curve in the direction sought with a large enough effect; inconclusive means small, poorly fitted or top-dose-only effect, or another doubt; inactive means no such curve, though single readings can be large; an effect the other way counts as inactive or inconclusive.

SMILES	RORg inh	Giardia kill	SW480 rerep	Chronic BCR inh	Gal4-VP16 FLuc	MCF10A rereplic
COc1ccc(/C=N/NC(=O)c2cc(-c3cccnc3)nc3ccccc23)c(OC)c1	?	i	i	i	i	i
CC1CCN(c2nnc(-c3ccccc3)c3ccccc23)CC1	i	i	i	?	i	11µM
COc1ccc(-c2cc(C3CC3)nc(N)c2C#N)cc1	i	i	i	?	i	i
Cn1c(/C=N/NC(=O)c2ccccc2)nc2ccccc21	13µM	i	i	?	i	i
CN1CCN(c2ncc3nc(-c4cccc(C#N)c4)c(=O)n(Cc4ccc(F)cc4)c3n2)CC1	?	nt	nt	nt	20µM	nt
O=c1[nH]c2ccccc2nc1N1CCOCC1	i	i	i	i	i	i
Cc1ccc(C(=O)c2cc([N+](=O)[O-])ccc2N2CCOCC2)c(C)c1	i	i	0.13µM	?	i	0.92µM
C[C@@H](NC(=O)c1nc[nH]c1C(=O)NCc1ccc(CNC(=O)OC(C)(C)C)cc1)c1ccccc1	nt	i	i	i	nt	?
Cc1cccc(N2CCN(Cc3ccc([N+](=O)[O-])o3)CC2)c1C	i	-85.6	?	i	i	i
C=C(C)COc1ccc(-c2nc(N)ncc2Oc2ccccc2OC)c(O)c1	i	i	?	?	i	?
Fc1ccc(-n2cc(-c3ccccc3)c3c(NN4CCOCC4)ncnc32)cc1	13µM	i	i	i	10µM	?
CN(C)CCOC(=O)c1ccc2[nH]c3c(c2c1)CSCC3	i	i	7.31µM	?	i	i
Cc1oncc1C(=O)Nc1cccc(C#N)c1	i	i	i	i	i	i
Cc1ccc(OCC(=O)NNC(=O)CSc2ncc(C#N)c(N)n2)cc1	0.71µM	i	i	i	?	i
Fc1ccc(NC(=S)NC2CCN(Cc3ccccc3)CC2)cc1	?	i	i	i	i	i
Cc1ccsc1/C=N/NC(=O)Cc1ccc(Cl)cc1	i	i	i	i	i	i
CCN(CC(=O)Nc1ccc(Br)c(C)c1)CC(=O)NC(C)C	i	i	i	i	i	i
CCn1ccnc1CNCc1cn(-c2cc(C)ccc2C)nc1-c1ccccc1	14.1µM	i	i	i	i	i
COc1ccc(SCC(c2ccccc2)N2CCN(CC(C)C)CCC2=O)cc1 (centres undefined)	i	i	nt	nt	i	nt
Clc1nc(NCc2ccco2)nc(N2CCCCC2)n1	i	i	4.6µM	i	i	?
O=C(O)c1cccc(NC(=O)c2ccc3c(c2)C(=O)N(CC2CCCO2)C3=O)c1 (centres undefined)	0.562µM	i	i	?	i	i
Clc1ccc2oc(-c3ccccc3)cc(=NCCCN3CCOCC3)c2c1	i	-87	i	i	i	i
Cc1cc(C)n2nc(SCC(=O)Nc3ccc(O)cc3)nc2n1	i	i	i	i	i	i
COc1ccc(C(=O)N2c3ccccc3C=CC2C#N)cc1 (centres undefined)	i	i	?	i	i	?
CNC(=O)c1ccc(-c2sc3nc(N4CCOCC4)c4c(c3c2N)CC(C)(C)OC4)o1	i	i	?	i	i	2.9µM
SMILES	RORg inh	Giardia kill	SW480 rerep	Chronic BCR inh	Gal4-VP16 FLuc	MCF10A rereplic
O=C(NCc1ccccc1)C(=O)Nc1nc(C23CC4CC(CC(C4)C2)C3)cs1	7.9µM	i	?	i	7.1µM	?
COCCN(C(=O)COC(=O)c1cccs1)c1c(N)n(Cc2ccccc2)c(=O)[nH]c1=O	i	i	i	i	i	i
CC1(C)CN(C(=S)Nc2ccc(F)cc2F)C1=O	i	i	i	i	i	i
CC(=O)Nc1nc(SCCCc2ccccc2)n[nH]1	i	i	i	i	i	i
COCCNC(=S)Nc1ccccc1[N+](=O)[O-]	i	i	i	i	i	i
O=C(/C=C/c1cccc([N+](=O)[O-])c1)c1cccs1	?	i	5.8µM	i	?	3.3µM
C=CC(=O)N=c1sc2ccccc2n1-c1ccccc1	10µM	i	3.3µM	?	?	?
COc1cccc(C(=O)Oc2ccc3ccc(=O)oc3c2)c1	i	i	?	i	i	i
N#CCC(=O)Nc1nc(-c2ccc3c(c2)OCCO3)cs1	i	i	?	i	i	23µM
CCc1ccc(NC2=NCC(c3ccccc3)S2)cc1 (centres undefined)	8.9µM	i	i	i	?	i
CC1CCC(NC(=O)C2CCN(S(=O)(=O)c3cccc4nonc34)CC2)CC1 (centres undefined)	i	i	i	i	i	i
Cc1ccc([N+](=O)[O-])cc1S(=O)(=O)N1CCn2cccc2C1c1ccc(F)c(F)c1 (centres undefined)	nt	nt	nt	i	nt	nt
COc1cccc(Cn2c(=O)c(C)nc3cnc(Nc4ccccc4)nc32)c1	i	nt	nt	nt	i	nt
Cc1cc(C)n(-c2ccc(C(=O)C(C#N)c3nc4ccccc4n3C)cc2)n1 (centres undefined)	3.2µM	i	i	i	8.9µM	i
Cc1ccc(OCC(=O)N2N=C(c3cccnc3)CC2(O)C(F)(F)F)cc1C (centres undefined)	i	i	i	?	?	i
COC(=O)N/N=C/c1ccccc1Cl	i	i	i	i	i	i
CC(C)c1ccc2[nH]c(O)c(N=NC(=O)c3cccc(S(=O)(=O)Nc4ccc(Cl)cc4)c3)c2c1	i	i	i	i	i	i
CCn1ccnc1CN(C)Cc1cn(-c2ccc(C)cc2)nc1-c1cccc(C)c1	1.58µM	i	?	?	10µM	?
CCC1Oc2ccc(C)cc2N(CC(=O)N(Cc2ccc(C)o2)C2CC(C)(C)NC(C)(C)C2)C1=O (centres undefined)	?	i	?	?	i	i
CC(=O)c1ccccc1OCC(O)Cn1ccnc1 (centres undefined)	i	i	i	i	i	i
O=C(Oc1cccc2cccnc12)c1cccc(N2C(=O)C3C4CCC(C4)C3C2=O)c1 (centres undefined)	2.51µM	i	?	?	?	i
Cn1c(CCN2CCCCC2)nc2cc(NS(=O)(=O)c3ccccc3)ccc21	i	i	?	?	i	i
COC(=O)c1ccc(-c2noc(CN(C)CCC3CCCCO3)n2)cc1 (centres undefined)	5.6µM	i	i	?	5.6µM	i
O=C(Nc1ccc([N+](=O)[O-])cc1)c1nc[nH]c1C(=O)NC1CCCCC1	1.58µM	i	i	i	3.55µM	i
O=NN(CCc1ccncc1)c1ccc(OCc2ccccc2)cc1	7.1µM	i	i	?	6.3µM	?
CC(=O)Nc1ccc(S(=O)(=O)NCCOc2ccc(Cl)cc2C)cc1	?	i	i	i	5µM	i
Cc1cc(NC(=O)CSc2nc3c(cc2C#N)CCCC3)no1	i	i	i	i	i	?
CCc1ccc(N=C2NC(=O)/C(=C/c3cc(OC)c(OC)c(OC)c3)S2)cc1	?	i	?	i	?	12µM
